Bioassay records: PubChem BioAssay, Buhrlage Lab, Dana-Farber Cancer Institute and Novartis Institutes for BioMedical Research (Cambridge, Mass)
USP30 inh = inhibitors of human USP30 deubiquitinase | hit rate 5.3% among 47,000 | purified USP30, Ub-rhodamine cleavage fluorescence | inhibition, % at 25 µM
Target sequence (Q70CQ3 whole entry, looked up): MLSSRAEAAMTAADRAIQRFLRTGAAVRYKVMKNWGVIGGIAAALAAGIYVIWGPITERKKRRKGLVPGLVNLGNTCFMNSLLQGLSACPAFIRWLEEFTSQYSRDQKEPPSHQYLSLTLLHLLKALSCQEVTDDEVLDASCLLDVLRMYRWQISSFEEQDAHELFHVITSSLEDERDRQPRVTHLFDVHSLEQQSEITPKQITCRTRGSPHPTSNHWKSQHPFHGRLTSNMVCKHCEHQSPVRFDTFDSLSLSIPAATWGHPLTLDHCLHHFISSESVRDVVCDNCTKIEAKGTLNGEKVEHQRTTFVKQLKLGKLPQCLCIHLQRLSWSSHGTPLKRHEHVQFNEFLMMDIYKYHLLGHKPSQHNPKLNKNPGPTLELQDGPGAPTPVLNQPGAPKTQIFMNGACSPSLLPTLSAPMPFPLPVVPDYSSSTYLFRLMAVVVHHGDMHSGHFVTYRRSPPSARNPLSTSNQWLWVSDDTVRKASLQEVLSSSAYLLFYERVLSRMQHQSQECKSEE
USP8 inh = inhibitors of human USP8 deubiquitinase; P40818; purified USP8, Ub-rhodamine cleavage fluorescence, 30 min; inhibition, % at 20 µM; hit rate 4.2% among 47,000
USP10 block = human USP10 deubiquitinase inhibition | Q14694 | purified USP10, Ub-rhodamine fluorescence, 60 min | inhibition, % at 20 µM | hit rate 1.1% among 47,000
USP28 block = human USP28 deubiquitinase inhibition | AID 1645857 | inhibition, % at 25 µM | purified USP28, Ub-rhodamine cleavage fluorescence, 30 min | Q96RU2 | hit rate 3% among 47,000
USP17 block = blocks human USP17 ubiquitin-rhodamine cleavage | hit rate 6.5% among 47,000 | purified USP17, Ub-rhodamine cleavage fluorescence, 3 h | AID 1645855 | inhibition, % at 50 µM
Hits are given with their value; . = inactive; / = no result given. An excerpt weighted towards active compounds, which were near 14% of everything screened. Cut-off read from the data, not from the text of the source: active = inhibition above about 30%; inactive = the rest.

SMILES	USP30 inh	USP8 inh	USP10 block	USP28 block	USP17 block
Cc1ccc(CN2C(=O)COc3ccccc3C2=O)cc1	.	.	.	38.8	.
COc1ccc(COC(=O)NC2CCN(S(=O)(=O)c3ccc(OC)cc3)CC2)cc1	.	.	.	.	.
O=C(/C=C\c1ccc(Cl)cc1)NCC1(c2ccccc2)CCCC1	.	.	.	.	.
CC(=O)N1CCc2cc(Br)cc(S(=O)(=O)Nc3cc(C)cc(C)c3)c21	.	.	.	.	47
Cc1ccc(CSc2nnc(C3CCNCC3)o2)cc1	.	.	.	32.4	.
CC(=O)Nc1ccc(S(=O)(=O)NCc2ccc(C(=O)NCCc3ccc(Cl)cc3)cc2)cc1	96	.	.	92	.
O=C(CSc1nc2ccccc2[nH]1)N1CCN(S(=O)(=O)/C=C/c2ccccc2)CC1	31	.	.	.	36
COc1cccc(NC(=O)Cc2csc3nc(-c4ccccc4)cn23)c1	.	.	.	.	.
O=c1c2ccccc2nc(N2CCN(Cc3ccccc3)CC2)n1-c1ccccc1	.	.	.	.	.
COc1ccc(C(=O)NCCc2nnc3ccc(SCC(=O)NCc4ccc(F)cc4)nn23)cc1	51.9	.	.	.	45.8
Cc1ccc(S(=O)(=O)N2CCN(c3c(C)n(C)c(=O)n(C)c3=O)CC2)cc1C	37.1	.	.	.	.
CCNc1nc(N2CCCCCC2)nc(-n2cnc(SC)n2)n1	30	.	.	.	.
CCOC(=O)C1CCCN(C(=O)COc2ccc3c(=O)c(Oc4ccccc4F)c(C)oc3c2)C1 (centres undefined)	.	.	.	.	.
CC(CC(=O)Nc1ccc(F)cc1)CC(=O)Nc1ccc(C(C)C)cc1 (centres undefined)	.	.	.	.	.
CC(C)(C)c1cc(C(=O)N2CCOCC2c2ccn[nH]2)n[nH]1 (centres undefined)	.	.	.	.	.
Cc1cccc(N2CCN(CCCNc3nc4ccccc4n4c(C)nnc34)CC2C)c1 (centres undefined)	.	.	.	.	.
CCc1nc(SCc2ccccc2C)c2oc3ccccc3c2n1	32.0	.	.	.	.
Cc1nc2ccn(Cc3ccccc3)c(=O)c2cc1C(=O)NCCCN1CCOCC1	.	.	.	.	/
COc1cc(NC(=O)c2ccco2)c(C(=O)OCC(=O)c2c[nH]c3ccccc23)cc1OC	.	43.6	.	.	.
CCc1ccc(-c2cc(C(=O)N3CCN(C(=O)c4ccco4)CC3)[nH]n2)cc1	.	.	.	.	.
CC1(C)C[C@@H](O)[C@]2(C)CC[C@]3(C)C(=CCC4[C@@]5(C)CC[C@H](O)[C@](C)(CO)[C@@H]5CC[C@]43C)[C@@H]2C1 (some centres undefined)	42.8	.	.	.	52.6
O=C(Oc1ccccc1Br)c1cc(-c2ccc3c(c2)OCCO3)on1	33	52	.	.	.
COc1ccc(S(=O)(=O)c2nnn3c2nc(Nc2ccccc2)c2ccccc23)cc1	.	.	.	.	.
CCOc1ccccc1NC(=O)COC(=O)C(c1ccccc1)c1ccccc1	.	.	.	.	.
CC(C)NC(=O)C1(Cc2ccccc2-c2ccncc2)CCN(C(=O)c2ccncc2)CC1	.	.	.	.	.
SMILES	USP30 inh	USP8 inh	USP10 block	USP28 block	USP17 block
Cn1cc(C(=O)N2CC[C@H]3NC(=O)c4ccccc4OCC/C=C/C[C@H]3C2)cn1	.	.	.	.	.
O=C(c1ccc2c(c1)OCO2)N1CCN(Cc2noc3ccccc23)CC1	.	.	.	.	.
O=C(NCc1ccccc1)C(Cc1ccccc1)NS(=O)(=O)c1ccc2c(c1)OCCO2 (centres undefined)	52	31	.	56	86
N#Cc1cccc(NC(=O)c2cc(-c3cccnc3)n(-c3ccc(F)cc3)n2)c1	.	.	.	.	.
O=C(NC1CCCC1)C1CC(=O)N(c2cccc(-c3noc(-c4cccs4)n3)c2)C1 (centres undefined)	.	.	45.3	.	60.9
CCCCCCCC(=O)c1c(O)cc(O)cc1CC(=O)O	.	.	.	.	.
OC(/C=C/c1c[nH]c2ccccc12)C(F)(F)F (centres undefined)	.	.	.	.	.
O=[N+]([O-])c1cc(-c2nnc3c(C(F)(F)F)nc4ccccc4n23)ccc1Cl	.	.	.	.	.
O=C(CCCn1c(=O)c2ccccc2n(CC(=O)c2ccc(Br)cc2)c1=O)NC1CCCC1	.	.	.	.	.
O=C(Nc1ccc(Cl)cc1)C1CCCN(c2ncnc3nc[nH]c23)C1 (centres undefined)	.	.	.	.	39
